hgDAF-12 ag = H. glycines DAF-12 receptor agonists, primary screen, cell-based, luminescence, HEK293, GAL4 fusion, UAS-luciferase; Nuclear hormone receptor DAF-12 (Heterodera glycines), GAL4 fusion; HEK293 GAL4-hgDAF12 UAS-luciferase reporter, agonist luminescence; normalized to butyrate control; activation, % at 6.8 µM; 370,000 tested, 1.8% active; AID 687014, 2013;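 active = activation above a cutoff set at the mean of all screened compounds plus 3 SD, cut at about 10% in these data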;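 also: 0% = DMSO wells and 100% = sodium butyrate wells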
DAX1 inh-1 = DAX1 (NR0B1) inhibitors on StAR promoter, primary screen, cell-based, luminescence, SF-1 (NR5A1), full-length DAX-1; HEK293T StAR-luciferase reporter, SF-1/DAX-1 repression relief; inhibition, % at 6.8 µM; 370,000 tested, 1.1% active;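 active = inhibition above the mean over all tested compounds plus 3 SD, cut at about 3.6% in these data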;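 also: 0% = DAX-1 cells with DMSO and 100% = cells lacking DAX-1 with DMSO; higher inhibition means more luminescence from relief of DAX-1 repression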
SMARCA2 act = SMARCA2 (BRM) function activators, primary screen, cell-based, luminescence, high throughput; MG213 cells, MMTV-luciferase reporter, dexamethasone, overnight; activation, % at 9.1 µM; 370,000 tested, 1% active; AID 652017, 2013; in the data active = activation above about 7.8%;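 also: 0% = vehicle wells and 100% = reference activator wells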
DAX1 inh-2 = DAX1 (NR0B1) inhibitors, primary screen, cell-based, HEK293, Gal4-DAX1, luciferase luminescence | HEK293 Gal4-DAX1 luciferase reporter | inhibition, % at 6.75 µM | 340,000 tested, 0.99% active;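 active = inhibition above the mean over all tested compounds plus 3 SD, cut at about 4.2% in these data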;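 also: 0% = DAX1-transfected cells with DMSO and 100% = empty-vector control cells with DMSO; inhibition shows as a rise in luminescence from relieved DAX1 repression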
Target sequence (P51843 207-470 limits assumed): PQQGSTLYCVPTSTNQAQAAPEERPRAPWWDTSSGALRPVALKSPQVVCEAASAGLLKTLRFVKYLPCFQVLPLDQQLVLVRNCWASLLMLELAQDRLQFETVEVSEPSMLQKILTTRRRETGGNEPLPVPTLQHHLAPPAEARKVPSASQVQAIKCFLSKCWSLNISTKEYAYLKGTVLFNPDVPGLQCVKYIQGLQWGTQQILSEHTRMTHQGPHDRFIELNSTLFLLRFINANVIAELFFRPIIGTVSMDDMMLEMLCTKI
hcDAF12 agonist = H. contortus DAF-12 nuclear receptor activators, primary screen, cell-based, luminescence, HEK293, lit1-tk-luc reporter. AID 652067, 2013. activation, % at 6.8 µM. HEK293 hcDAF-12 lit1-tk-luc reporter; 0% DMSO, 100% Δ7-dafachronic acid. 370,000 tested, 1.4% active;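 active = activation above the mean of all tested compounds plus 3 SD, cut at about 5.5% in these data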;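 also: 100% = response to 3 µM Δ7-dafachronic acid high control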
ssDAF12 agonist = S. stercoralis DAF-12 nuclear receptor activators, primary screen, cell-based, luminescence, HEK293, GRIP1 co-expression, lit1-tk-luc | Nuclear hormone receptor DAF-12 (Strongyloides stercoralis) | activation, % at 6.8 µM | 370,000 tested, 1% active | HEK293 ssDAF-12/GRIP1 lit1-tk-luc reporter; % of 3 µM dafachronic acid response;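 active = activation above the mean over all tested compounds plus 3 SD, cut at about 0.9% in these data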;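 also: 0% = DMSO-only wells and 100% = 3 µM delta7-dafachronic acid wells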
* = called active by the depositor. The list is not random: actives were taken first. Their share in the collection is about 4.8%.

What do the screens show for `CC(OC(=O)c1cccnc1Cl)C(=O)Nc1ccc2c(c1)OCCO2` (stereo not given)?
hgDAF-12 ag: -0.9; DAX1 inh-1: -0.5; SMARCA2 act: -0.2; DAX1 inh-2: -1.2; hcDAF12 agonist: -1.2; ssDAF12 agonist: -1.2

What do the screens show for `Cc1ccc(Cc2nnc3n(-c4ccccc4)nc(C(=O)c4ccccc4)n3c2=O)cc1`?
hgDAF-12 ag: -2.1; DAX1 inh-1: -0.6; SMARCA2 act: -3.2; DAX1 inh-2: 7.0*; hcDAF12 agonist: -1.4; ssDAF12 agonist: -1.4

How did CC(=O)NCC(=O)OCC(=O)Nc1nc(-c2ccccc2)cs1 do in these assays?
hgDAF-12 ag: 5.4; DAX1 inh-1: 0.7; SMARCA2 act: -1.6; DAX1 inh-2: 0.7; hcDAF12 agonist: 0.0; ssDAF12 agonist: -1.6

What do the screens show for `Cc1cccc(OCC(O)Cn2c(=N)n(Cc3ccccc3)c3ccccc32)c1` (stereo not given)?
hgDAF-12 ag: -1.4; DAX1 inh-1: 0.1; SMARCA2 act: -5.9; DAX1 inh-2: 2.1; hcDAF12 agonist: -0.2; ssDAF12 agonist: -1.1

How did COc1ccccc1NC(=S)NCCc1ccc(S(N)(=O)=O)cc1 do in these assays?
hgDAF-12 ag: -2.0; DAX1 inh-1: -0.3; SMARCA2 act: -4.8; DAX1 inh-2: 0.3; hcDAF12 agonist: 5.9*; ssDAF12 agonist: -1.1

How did C=CCN=C1NC(CCc2ccccc2)C(C(=O)OC)=C(C)N1Cc1cccc(C(F)(F)F)c1 (stereo not given) do in these assays?
hgDAF-12 ag: -0.7; DAX1 inh-1: -0.8; SMARCA2 act: -4.2; hcDAF12 agonist: 4.8; ssDAF12 agonist: 1.5*

Results for Cc1ccc(CSc2ncnc3c2cnn3-c2ccccc2)cc1 ?
hgDAF-12 ag: -1.2; DAX1 inh-1: -0.2; SMARCA2 act: 1.4; DAX1 inh-2: 1.2; hcDAF12 agonist: 1.7; ssDAF12 agonist: -2.1

How did Cc1ccc(/C=C/c2nnc(-c3ccc(C)cc3)o2)cc1 do in these assays?
hgDAF-12 ag: 2.4; DAX1 inh-1: 0.6; SMARCA2 act: 1.7; DAX1 inh-2: 0.2; hcDAF12 agonist: 1.4; ssDAF12 agonist: -1.0

How did CCCCCN(C(=O)CCC(=O)OCC(=O)N(C)Cc1ccc(C)cc1)c1c(N)n(CCCC)c(=O)[nH]c1=O do in these assays?
hgDAF-12 ag: -1.7; DAX1 inh-1: 0.2; SMARCA2 act: 3.0; DAX1 inh-2: 2.3; hcDAF12 agonist: -2.1; ssDAF12 agonist: -0.2

What do the screens show for `CS(=O)(=O)N(CC(=O)NCCSCc1ccco1)c1ccc2c(c1)OCO2`?
hgDAF-12 ag: -3.3; DAX1 inh-1: 0.2; SMARCA2 act: -2.5; DAX1 inh-2: -0.2; hcDAF12 agonist: -2.1; ssDAF12 agonist: -1.3

How did O=S(=O)(NC1CCCCC1NCc1ccco1)c1ccccc1 (stereo not given) do in these assays?
hgDAF-12 ag: 1.0; DAX1 inh-1: -0.4; SMARCA2 act: 0.9; DAX1 inh-2: 0.3; hcDAF12 agonist: 4.0; ssDAF12 agonist: -0.4

Results for CC(=O)c1cccc(OCC(=O)N(CCC2=CCCCC2)c2c(N)n(Cc3ccccc3)c(=O)[nH]c2=O)c1 ?
hgDAF-12 ag: 1.5; DAX1 inh-1: 0.2; SMARCA2 act: 0.7; DAX1 inh-2: 4.3*; hcDAF12 agonist: 1.4; ssDAF12 agonist: -2.0

Results for Cc1ccc(Nc2n[nH]c(=S)s2)cc1 ?
hgDAF-12 ag: 6.4; DAX1 inh-1: 0.7; SMARCA2 act: -0.1; DAX1 inh-2: 2.2; hcDAF12 agonist: 2.4; ssDAF12 agonist: 0.1

Results for Cc1cc(Cl)ccc1Nc1ncccc1C(N)=O ?
hgDAF-12 ag: 8.5; DAX1 inh-1: 1.0; SMARCA2 act: 5.5; DAX1 inh-2: 9.6*; hcDAF12 agonist: 1.7; ssDAF12 agonist: -0.6

What do the screens show for `O=C1c2ccccc2C(=O)N1CCc1ccccc1`?
hgDAF-12 ag: 7.2; DAX1 inh-1: 0.3; SMARCA2 act: 0.6; DAX1 inh-2: 3.5; hcDAF12 agonist: 6.2*; ssDAF12 agonist: 0.9*

What do the screens show for `CC(=O)Nc1ccc(Nc2ncnc3c2cnn3-c2cccc(C)c2)cc1`?
hgDAF-12 ag: 3.5; DAX1 inh-1: 0.0; SMARCA2 act: 7.9*; DAX1 inh-2: -0.7; hcDAF12 agonist: -1.6; ssDAF12 agonist: -1.1

What do the screens show for `CCN(CC)CCNC(CC(=O)Nc1ccc(Cl)cc1Cl)C(=O)O` (stereo not given)?
hgDAF-12 ag: 3.0; DAX1 inh-1: -0.4; SMARCA2 act: 0.0; DAX1 inh-2: -0.2; hcDAF12 agonist: -1.1; ssDAF12 agonist: -1.4

What do the screens show for `O=C(O)c1nccnc1C(=O)Nc1ccc(S(=O)(=O)N2CCOCC2)cc1`?
hgDAF-12 ag: -2.8; DAX1 inh-1: -0.3; SMARCA2 act: -0.7; DAX1 inh-2: 0.9; hcDAF12 agonist: -0.5; ssDAF12 agonist: 1.8*

Results for COc1ccccc1C(=O)Nc1sc2c(c1C(N)=O)CCCC2 ?
hgDAF-12 ag: 2.6; DAX1 inh-1: 0.4; SMARCA2 act: 2.1; DAX1 inh-2: 0.6; hcDAF12 agonist: 3.0; ssDAF12 agonist: 0.9*

Results for COc1ccccc1NC(C)=O ?
hgDAF-12 ag: -0.2; DAX1 inh-1: -1.0; SMARCA2 act: 3.3; DAX1 inh-2: -0.5; hcDAF12 agonist: -0.3; ssDAF12 agonist: -1.6

How did COc1cccc(C(=O)Cn2c(NCCO)nc3ccccc32)c1 do in these assays?
hgDAF-12 ag: -0.4; DAX1 inh-1: 0.0; SMARCA2 act: 1.3; DAX1 inh-2: -0.6; hcDAF12 agonist: -0.2; ssDAF12 agonist: -0.9

What do the screens show for `C[C@@H]1CN([C@@H](C)CO)C(=O)c2cc(N(C)C)ccc2O[C@@H]1CN(C)Cc1ccncc1`?
hgDAF-12 ag: 1.7; DAX1 inh-1: 0.2; SMARCA2 act: 0.5; DAX1 inh-2: 1.2; hcDAF12 agonist: -1.1; ssDAF12 agonist: 1.3*

Results for CCOc1ccc2ccccc2c1CNc1nnnn1CC ?
hgDAF-12 ag: 1.5; DAX1 inh-1: -0.2; SMARCA2 act: 2.3; DAX1 inh-2: 4.9*; hcDAF12 agonist: 0.0; ssDAF12 agonist: -0.6

Results for N#CC1=C(N)Oc2c(ccc3cccnc23)C1c1cccnc1 (stereo not given) ?
hgDAF-12 ag: -0.9; DAX1 inh-1: -0.7; SMARCA2 act: -2.6; DAX1 inh-2: -1.0; hcDAF12 agonist: -1.9; ssDAF12 agonist: -1.0

What do the screens show for `Cc1ccnc2nc(C(=O)Nc3nc(-c4ccccn4)cs3)nn12`?
hgDAF-12 ag: -0.8; DAX1 inh-1: 0.3; SMARCA2 act: -3.6; DAX1 inh-2: 8.3*; hcDAF12 agonist: -1.1; ssDAF12 agonist: -1.2

Source: PubChem BioAssay
